According to PubChem BioAssay AID686978 (National Center for Advancing Translational Sciences (NCATS), 2013):
Several values for one entry are separate records, joined by “and”; a condition that tells them apart may be missing. Equal values may be shown once. About 64,000 (15%) of roughly 420,000 compounds were called active. Roughly 27% stayed inconclusive and do not appear here. Calls follow the shape of the dose curve; as a rule, active = well fitted inhibition curve with a large enough effect; inconclusive = small, poorly fitted or top-dose-only effect; inactive = flat fitted curve, though single readings scatter. Not all results are given here. Entries that show only a call come without a potency.

experiment: qHTS for Inhibitors of human tyrosyl-DNA phosphodiesterase 1 (TDP1): qHTS in cells in absence of CPT; details: DT40 Tdp1-/- hTDP1 cells, no CPT, ATP luminescence, 48 h; activity change, negative = growth inhibition: at 46.2 µM (top of the series); also: nearly all actives have a fitted effect of over 55% in size
Method in brief: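 Readout: luminescence from CellTiter-Glo after 30 min in the dark at RT. Cells: DT40 Tdp1-/- with stable hTDP1, 400/well. Exposure: compounds alone, ≥48 hr, 37 °C.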
Potency is read from the fitted curve at half-maximal effect.

| SMILES | Potency |
| --- | --- |
| O=C(COC(=O)C1CC2C=CC1C2)Nc1ccccc1 (centres undefined) | inactive |
| COCCCNC(=O)C1CCC(CNS(=O)(=O)c2ccc(OC)cc2)CC1 (centres undefined) | inactive |
| COc1cc(C(=O)OCC(=O)NC23CC4CC(CC(C4)C2)C3)cc(OC)c1OC | 18.4 µM (active) |
| COCc1nc2ccccc2n1Cc1ccccc1Br | 16.4 µM (active) |
| CCn1c(SCC(=O)NCC2CCCO2)nc2cc(S(=O)(=O)N3CCCCC3)ccc21 (centres undefined) | inactive |
| COc1ccc(CCNCc2c(-c3ccccc3)n(C)c3ccccc23)cc1 | 16.4 µM (active) |
| CCn1c(=O)cc(OCC(=O)NCCCN2CCN(c3cccc(Cl)c3)CC2)c2ccccc21 | 20.6 µM (active) |
| Cc1ccc2[nH]cc(CCNC(=O)c3ccc([N+](=O)[O-])cc3)c2c1 | inactive |
| Cc1ccccc1-c1ccc(Nc2ccc(C(=O)N3CCOCC3)cc2)nn1 | inactive |
| COCCC(=O)N1CCC(Oc2ccc(C(=O)NCc3ccon3)cc2)CC1 | inactive |
| Clc1ccc(Cl)c(Oc2ccc(Oc3nc(Cl)ccc3Cl)cc2)n1 | inactive |
| CN(C)C(CNC(=O)c1cccc(C#N)c1)c1ccco1 (centres undefined) | inactive |
| Cc1nc2ccccc2c(=O)n1Cc1ccc([N+](=O)[O-])cc1 | inactive |
| CC(C)=CCc1ccc(O)c(=O)cc1C(C)C | 20.6 µM (active) |
| CN(Cc1ccccc1)C(=O)c1cc2c(=O)n(C)c3ccccc3c2s1 | inactive |
| CCC1(C)N(O)C(C)(C)C(c2ccc(OC)cc2)=[N+]1[O-] (centres undefined) | inactive |
| COc1cc(OC)c(-n2c(C)cc(C=O)c2C)cc1Cl | inactive |
| CS(=O)(=O)N(CC(=O)N1CCN(c2ccc(F)cc2)CC1)C1CCCCC1 | inactive |
| COc1ccc(C2=NOC3(CC(=O)N(c4ccc(Cl)cc4)C3=O)C2)c(OC)c1 (centres undefined) | inactive |
| CC(=O)N1CCN(S(=O)(=O)c2c(F)cc(F)c(Cl)c2F)CC1 | inactive |
| Cc1cc(C(=O)Nc2cccc(C(F)(F)F)c2)c2c(C)nn(-c3cccc(F)c3)c2n1 | 23.1 µM (active) |
| CC(C)NC(=S)NN=C1CCCCCCCCCCC1 | 13 µM (active) |
| Cc1ccccc1Nc1nc(-c2cccnc2)cs1 | inactive |
| CCN1C(=O)c2ccccc2Sc2ccc(NC(=O)Cc3ccc(OC)cc3)cc21 | inactive |
| CCN(CC(=O)NCC(=O)Nc1cccc(C)c1C)Cc1ccccc1 | inactive |
| CCOC(=O)c1cn(CC)c2cc(F)c(F)cc2c1=O | inactive |

| SMILES | Potency |
| --- | --- |
| COCCN(Cc1nc(-c2ccc(C(F)(F)F)cc2)no1)C(C)C | inactive |
| COc1ccc(OC)c(Nc2nc(-c3ccc(O)c(O)c3)cs2)c1 | 1.16 µM (active) |
| Cc1ccc(OCc2cc(C(=O)N(C)CCn3ccnc3C)no2)cc1C | inactive |
| Cc1ccnc(NC(=O)CCC(=O)N(CC(=O)NCc2ccccc2)Cc2ccco2)c1 | inactive |
| COc1ccc(N2CCN(Cc3nc4c(c(=O)[nH]c(=O)n4C)n3Cc3ccc(Cl)cc3)CC2)cc1 | inactive |
| CCNc1ncc2nc(CCc3ccccc3)c(=O)n(-c3ccc(OC)cc3)c2n1 | inactive |
| CCCCN1C(N)=NC[C@@H]1Cc1ccccc1 | 14.6 µM (active) |
| Cn1c2ccccc2c2cc(/C=C(\NC(=O)c3ccccc3)C(=O)NCC(=O)O)ccc21 | inactive |
| Cc1ccc(C)c(SCc2nc3sc(C(=O)O)c(C)c3c(=O)[nH]2)c1 | inactive |
| Cc1ccc(NC(=O)c2cn3c4c(ccc(Cl)c4c2=O)OC(C)C3)cc1C (centres undefined) | inactive |
| Cc1ccc(-c2cc(C(=O)NC3CCN(Cc4ccccc4)CC3)c3ccccc3n2)cc1 | 16.4 µM (active) |
| Cc1cccc(NC(=S)N2CCCC(c3nc4ccccc4[nH]3)C2)c1 (centres undefined) | inactive |
| CCN(CCCNC(=O)c1cc(Nc2ccc(OC)cc2)nc2ccccc12)c1cccc(C)c1 | 20.6 µM (active) |
| COc1ccc(N2C(=O)C3CCCN3C2c2cccs2)cc1 (centres undefined) | inactive |
| C[C@H]1COc2cc(N3CCSCC3)ccc2S(=O)(=O)N1 | inactive |
| O=C(O)CC1S/C(=N\N=C/c2ccccc2O)N(c2ccc(O)cc2)C1=O (centres undefined) | inactive |
| Cc1cccc(C(=O)OC(C)CN2CCN(C)CC2)c1 (centres undefined) | inactive |
| NC(=O)COc1ccccc1C(=O)NC12CC3CC(CC(C3)C1)C2 | inactive |
| Cc1ccc(Cl)cc1N(C)C(=O)C1CCCN(c2ncnc3onc(-c4ccc(F)cc4)c23)C1 (centres undefined) | 4.11 µM (active) |
| CCCS(=O)(=O)NCc1c(C)ncc2c1CCN(C(=O)c1ccc(F)c(F)c1)C2 | inactive |
| CCCCCCCCCCCC(=O)O | inactive |
| CCCCc1nnc(NC(=O)CS(=O)(=O)Cc2ccccc2)s1 | inactive |
| CCN(CC(=O)Nc1cc(Cl)ccc1C)C(=O)CN1C(=O)NC2(CCCC2)C1=O | inactive |
| Cc1cccc(OCC(=O)NCCCNC(=O)c2ccccn2)c1 | inactive |
| CCOC(=O)c1cc(S(=O)(=O)NCCc2ccc(OC)c(OC)c2)cn1C | inactive |
| Cc1cccc(NS(=O)(=O)c2cc(Cl)ccc2Cl)n1 | inactive |

| SMILES | Potency |
| --- | --- |
| COc1cc(/C=C(/NC(=O)c2ccccc2)C(=O)Nc2cccc(O)c2)c([N+](=O)[O-])cc1OC | inactive |
| O=C(COC(=O)c1ccc(F)cc1)Nc1nc2ccc([N+](=O)[O-])cc2s1 | inactive |
| CCCCNC(=O)C1CCC(=O)N1CCc1ccccc1 (centres undefined) | inactive |
| CCOc1ccc(C2CC(=O)c3c([nH]c(C(=O)OCc4ccccc4)c3C)C2)cc1 (centres undefined) | 13 µM (active) |
| CCOc1ccccc1N(CC(=O)Nc1ccccc1C(=O)OC)S(C)(=O)=O | inactive |
| O=C(NCc1ccco1)c1ccc([N+](=O)[O-])cc1Cl | inactive |
| COc1ccc(CNC(=O)c2c(C)cc(=O)oc2C)cc1OC | inactive |
| CCCOc1ccc(N/C=C/C(=O)C(C)(C)C)cc1 | inactive |
| C=C1c2cccc(OC)c2O[C@H](C(=O)OCC)[C@@H]1CCCCCC | inactive |
| CC1(C(=O)NS(=O)(=O)c2ccccc2)CCN1C(=O)C1CCCCC1 (centres undefined) | inactive |
| COCCNC(=O)CSc1nc2sccc2c(=O)n1-c1ccccc1 | inactive |
| CC(=O)NC(CC(=O)O)c1ccc(F)cc1 (centres undefined) | inactive |
| Cc1cc(=O)n2c3c(cccc13)CCC2 | inactive |
| Nc1ccccc1N | 7.7 µM (active) |
| Cc1ccccc1CN1CCNC(=O)C1CC(=O)NCCC1=CCCCC1 (centres undefined) | inactive |
| Nc1ccc(C(=O)Nc2ccccc2N)cc1 | 2.37 µM (active) and 3.26 µM (active) |
| Cc1nc2cnc(N3CCN(C)CC3)nc2n(C[C@H]2CCCO2)c1=O | inactive |
| O=C(CSc1ncn[nH]1)N/N=C/c1ccc(F)cc1 | inactive |
| COc1cc(/C=N/NC(=O)c2cc(-c3ccccc3C)nc3ccccc23)cc(OC)c1O | 6.51 µM (active) |
| O=C(CSc1nnc(-c2ccncc2)o1)Nc1cccc(Cl)c1 | inactive |
| Cc1cc(C)n(Cc2cnc(N3CCOCC3)s2)n1 | inactive |
| C[C@H]1CN([C@@H](C)CO)S(=O)(=O)c2ccc(Br)cc2O[C@H]1CN(C)C(=O)c1cnccn1 | inactive |
| CCOC(=O)CSc1ncc(-c2cccc(Cl)c2)cn1 | inactive |
| Cc1nc2ccc(S(=O)(=O)NCC(=O)O)cc2s1 | inactive |
| COc1ccc(C(=O)NCc2ccccc2C)cc1S(=O)(=O)NC1CCCC1 | inactive |
| COCC1CCN(C(=O)C2CCC(=O)N(CC3CCCCC3)C2)CC1 (centres undefined) | inactive |

| SMILES | Potency |
| --- | --- |
| Cc1ccc(S(=O)(=O)N(Cc2cc3ccccc3[nH]c2=O)CC2CCCO2)cc1 (centres undefined) | inactive |
| COc1ccc(C(=O)CN2C(=O)NC3(CCc4ccccc43)C2=O)c(OC)c1 (centres undefined) | inactive |
| Cc1cc(F)ccc1S(=O)(=O)Nc1ccc(C(=O)N(C)Cc2ccco2)cc1 | inactive |
| CC1CCCCC1NC(=O)/C(C#N)=C/C=C/c1ccccc1[N+](=O)[O-] (centres undefined) | 9.2 µM (active) |
| CN(C)CCCN(C(=O)c1ccc(S(=O)(=O)N2CCCCCC2)cc1)c1nc2ccc(Br)cc2s1 | 18.4 µM (active) |
| CSc1ccc(CN2CCC2(C)C(=O)Nc2ccc(C)c(O)c2)cc1 (centres undefined) | 18.4 µM (active) |
| Cc1ccc(/C=C2\CCn3c2nc2cc(C(=O)O)ccc2c3=O)c(C)c1 | inactive |
| Cc1cccc(NC(=O)C2CCCN(C(=O)NCc3ccccc3)C2)c1C (centres undefined) | inactive |
| CC(=O)OCC(=O)C1CCC2C3CCC4=CC(=O)CC[C@@]4(C)C3CC[C@]12C (some centres undefined) | inactive |
| CC(C)(C)OC(=O)N1CCN(C(=O)c2[nH]c(C(F)(F)F)nc2-c2ccccc2)CC1 | inactive |
| CCCCN1C(=O)C(CC(=O)NCc2cccs2)CC(C(=O)N2CCCCCC2)=C1C (centres undefined) | inactive |
| Cc1cccc(N2CC(C(=O)Nc3ccccc3N3CCCC3)CC2=O)c1C (centres undefined) | inactive |
| O=c1cnnc(Nc2ccccc2F)[nH]1 | inactive |
| O=C(NC1CCCC1)C1c2ccccc2OCC(=O)N1CC(F)(F)F (centres undefined) | inactive |
| Cc1cccc(CSc2nnc(C)c(=O)n2N)c1 | inactive |
| CC(C)CCN1NC2(CCC(C)CC2)NC1=S (centres undefined) | inactive |
| C=CCNc1nc(Nc2ccc(Cl)cc2)nc(OC)n1 | inactive |
| N#CCCN1CCN(S(=O)(=O)c2ccc(S(=O)(=O)NC3CCCCC3)cc2)CC1 | inactive |
| O=C(Nc1ccccc1)/C(=C\c1ccco1)NC(=O)c1ccco1 | inactive |
| COc1ccc(CCNc2nc(-c3ccc(Cl)cc3)cc(C(F)(F)F)n2)cc1OC | 25.9 µM (active) |
| COC(=O)c1ccc(CNC(=O)c2ccc3oc(C(C)C)nc3c2)cc1 | inactive |
| Cc1cc(C)n(CCNCc2c(C(=O)N3C[C@@H](C)O[C@@H](C)C3)nc3ccc(Cl)cn23)n1 | inactive |
| COc1ccc(CCNC(=O)CC2SC(=Nc3cc(C)cc(C)c3)NC2=O)cc1OC (centres undefined) | inactive |
| COc1ccc(-n2nc3c(c2NC(=O)Cc2cccc(C)c2)CS(=O)C3)cc1 (centres undefined) | inactive |
| CC1CCN(S(=O)(=O)c2ccc(S(=O)(=O)NCc3ccco3)cc2)CC1 | inactive |
| COc1cc(NC(=O)COC(=O)c2cnc(C)cn2)c(C)cc1[N+](=O)[O-] | inactive |
